Laboratory results from PubChem BioAssay.
Where “and” joins values, the source holds several entries; their conditions need not be identical. Equal values may be shown once. Calls of active or inactive are those of the source. Cut-off read from the data, not from the text of the source: active = inhibition above about 80%; inactive = the rest.

Assay: growth inhibition, single agent or in combination, cell-based, chromothripsis tumors, cisplatin or BGB combos (AID 1671449);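 note: cells exposed for 96 hours; 0% = vehicle DMSO and 100% = killing by high DMSO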
Conditions: LFS_MB_P medulloblastoma cells, measured here: combination with cisplatin, at 5 µM, stronger effect = higher value

| Compound | inhibition |
| --- | --- |
| COc1cc([C@@H]2c3cc4c(cc3[C@@H](O[C@@H]3O[C@@H]5CO[C@@H](c6cccs6)O[C@H]5[C@H](O)[C@H]3O)[C@H]3COC(=O)[C@H]23)OCO4)cc(OC)c1O | 28.9% and -5.22% |
| COc1cc(NS(C)(=O)=O)ccc1Nc1c2ccccc2nc2ccccc12 | 41.8% and 26.1% |
| N=c1ccn2c(n1)O[C@H]1[C@H](O)[C@@H](CO)O[C@H]12 | 86.6% |

Assay: growth inhibition, single agent and combos, cell-based, chromothripsis tumors, cisplatin or BGB combos (AID 1671450);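 note: cells exposed to compound for four days; 0% = vehicle DMSO and 100% = cell killing by high DMSO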
Conditions: HDN33 neuroblastoma cells, BGB combo, at 5 µM, stronger effect = higher value

| Compound | inhibition |
| --- | --- |
| COc1cc([C@@H]2c3cc4c(cc3[C@@H](O[C@@H]3O[C@@H]5CO[C@@H](c6cccs6)O[C@H]5[C@H](O)[C@H]3O)[C@H]3COC(=O)[C@H]23)OCO4)cc(OC)c1O | 78% and 92.3% |
| COc1cc(NS(C)(=O)=O)ccc1Nc1c2ccccc2nc2ccccc12 | 88.5% and 63.3% |
| N=c1ccn2c(n1)O[C@H]1[C@H](O)[C@@H](CO)O[C@H]12 | 85.1% |

Same assay, conditions: HDN33 neuroblastoma cells, at 0.5 µM, stronger effect = higher value

| Compound | inhibition |
| --- | --- |
| COc1cc([C@@H]2c3cc4c(cc3[C@@H](O[C@@H]3O[C@@H]5CO[C@@H](c6cccs6)O[C@H]5[C@H](O)[C@H]3O)[C@H]3COC(=O)[C@H]23)OCO4)cc(OC)c1O | 53.6% (inactive) and 64.1% (inactive) |
| COc1cc(NS(C)(=O)=O)ccc1Nc1c2ccccc2nc2ccccc12 | 50.8% (inactive) and 41.9% (inactive) |
| N=c1ccn2c(n1)O[C@H]1[C@H](O)[C@@H](CO)O[C@H]12 | 76.6% (inactive) |

Same assay, conditions: HDN33 neuroblastoma cells, cisplatin combo, at 5 µM, stronger effect = higher value

| Compound | inhibition |
| --- | --- |
| COc1cc([C@@H]2c3cc4c(cc3[C@@H](O[C@@H]3O[C@@H]5CO[C@@H](c6cccs6)O[C@H]5[C@H](O)[C@H]3O)[C@H]3COC(=O)[C@H]23)OCO4)cc(OC)c1O | 82.1% and 93.8% |
| COc1cc(NS(C)(=O)=O)ccc1Nc1c2ccccc2nc2ccccc12 | 68.8% and 65.8% |
| N=c1ccn2c(n1)O[C@H]1[C@H](O)[C@@H](CO)O[C@H]12 | 80.9% |

Same assay, conditions: HDN33 neuroblastoma cells, measured here: with BGB IC20 combination, at 0.5 µM, stronger effect = higher value

| Compound | inhibition |
| --- | --- |
| COc1cc([C@@H]2c3cc4c(cc3[C@@H](O[C@@H]3O[C@@H]5CO[C@@H](c6cccs6)O[C@H]5[C@H](O)[C@H]3O)[C@H]3COC(=O)[C@H]23)OCO4)cc(OC)c1O | 46.9% and 59.7% |
| COc1cc(NS(C)(=O)=O)ccc1Nc1c2ccccc2nc2ccccc12 | 51.3% and 43.7% |
| N=c1ccn2c(n1)O[C@H]1[C@H](O)[C@@H](CO)O[C@H]12 | 82.4% |

Same assay, conditions: HDN33 neuroblastoma cells, measured here: with cisplatin IC20 combination, at 0.5 µM, stronger effect = higher value

| Compound | inhibition |
| --- | --- |
| COc1cc([C@@H]2c3cc4c(cc3[C@@H](O[C@@H]3O[C@@H]5CO[C@@H](c6cccs6)O[C@H]5[C@H](O)[C@H]3O)[C@H]3COC(=O)[C@H]23)OCO4)cc(OC)c1O | 51% and 63.1% |
| COc1cc(NS(C)(=O)=O)ccc1Nc1c2ccccc2nc2ccccc12 | 45.8% and 24% |
| N=c1ccn2c(n1)O[C@H]1[C@H](O)[C@@H](CO)O[C@H]12 | 69.1% |
